A number with no mark means an inactive call. Calls of active or inactive are those of the source.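 Rule for the calls, unless noted: active = mean inhibition above 46.5%, the solvent-only control mean plus 3 SD; inactive = the rest.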
Experiments:
[1] = system: transactivating tegument protein VP16 (Human herpesvirus 1); assay: compounds suppressing VP16-driven luciferase signal – cell-based, luminescence, single concentration, counter-screen for SRC2 inhibitor project (AID 652007; in the data active = inhibition above about 36%); details: cell-based VP16 transactivation luciferase reporter, at 8.9 µM, stronger effect = higher value
[2] = biological target: Nuclear receptor coactivator 2 (Homo sapiens) (UniProt Q15596); assay: inhibition of GAL4-SRC2 driven luciferase expression – cell-based, luminescence, HEK293, triplicate, confirmation (AID 652008); details: HEK293 GAL4-SRC2 luciferase reporter, at 8.9 µM, stronger effect = higher value;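 note: 0% = DMSO-treated cells and 100% = Gossypol at 36 µM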
Nuclear receptor coactivator 2 (Homo sapiens), sequence (Q15596 whole entry, looked up, the tested form may be a part): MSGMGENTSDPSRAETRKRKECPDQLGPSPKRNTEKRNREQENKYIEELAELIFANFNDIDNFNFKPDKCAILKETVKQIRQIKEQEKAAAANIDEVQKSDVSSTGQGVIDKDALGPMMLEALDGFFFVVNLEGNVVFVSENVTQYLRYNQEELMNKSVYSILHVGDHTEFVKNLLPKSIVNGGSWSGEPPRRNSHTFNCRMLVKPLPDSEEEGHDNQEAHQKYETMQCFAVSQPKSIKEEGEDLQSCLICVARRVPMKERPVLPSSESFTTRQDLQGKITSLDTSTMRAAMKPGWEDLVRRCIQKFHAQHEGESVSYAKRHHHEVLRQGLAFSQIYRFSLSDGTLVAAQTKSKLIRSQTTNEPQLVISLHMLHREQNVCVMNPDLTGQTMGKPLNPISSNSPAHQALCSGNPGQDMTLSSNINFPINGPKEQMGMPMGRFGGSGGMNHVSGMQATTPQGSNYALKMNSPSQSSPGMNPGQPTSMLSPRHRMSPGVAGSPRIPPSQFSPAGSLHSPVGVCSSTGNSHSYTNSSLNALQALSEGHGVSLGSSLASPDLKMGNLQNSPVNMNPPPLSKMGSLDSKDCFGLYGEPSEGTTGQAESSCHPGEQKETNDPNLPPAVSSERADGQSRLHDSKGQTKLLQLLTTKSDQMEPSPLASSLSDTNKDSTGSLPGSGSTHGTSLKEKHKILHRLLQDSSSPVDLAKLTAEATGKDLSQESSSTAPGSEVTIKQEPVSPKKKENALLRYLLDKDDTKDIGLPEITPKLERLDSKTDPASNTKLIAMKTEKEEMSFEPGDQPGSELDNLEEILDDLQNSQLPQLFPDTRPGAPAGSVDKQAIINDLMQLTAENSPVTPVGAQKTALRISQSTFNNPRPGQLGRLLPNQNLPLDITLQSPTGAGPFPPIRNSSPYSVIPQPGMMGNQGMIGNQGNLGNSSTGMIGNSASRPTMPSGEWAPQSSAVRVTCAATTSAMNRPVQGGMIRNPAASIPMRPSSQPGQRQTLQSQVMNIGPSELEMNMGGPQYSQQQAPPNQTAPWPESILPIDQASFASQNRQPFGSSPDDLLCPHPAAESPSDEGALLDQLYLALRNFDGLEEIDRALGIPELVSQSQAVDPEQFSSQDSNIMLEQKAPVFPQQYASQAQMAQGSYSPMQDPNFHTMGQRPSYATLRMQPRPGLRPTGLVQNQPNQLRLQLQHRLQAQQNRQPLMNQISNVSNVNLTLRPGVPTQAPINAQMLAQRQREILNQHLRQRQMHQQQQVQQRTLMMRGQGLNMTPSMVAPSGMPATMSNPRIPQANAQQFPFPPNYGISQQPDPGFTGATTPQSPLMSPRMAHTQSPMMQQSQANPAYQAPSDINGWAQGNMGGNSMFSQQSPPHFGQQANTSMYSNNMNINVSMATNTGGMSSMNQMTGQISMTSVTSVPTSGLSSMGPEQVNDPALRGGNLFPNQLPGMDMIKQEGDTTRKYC

Compound | inhibition [1] | inhibition [2]
O=C(O)CCCc1ccc2c(c1)CCc1ccccc1-2 | 29.6% | 77.1% (active)
COc1cc2ncnc(NCc3ccc4c(c3)OCO4)c2cc1OC | 7.59% | -5.74%
COc1ccc(NC(=O)Cc2nnc(SCC(=O)Nc3ccc(F)cc3)n2C)cc1 | -17.1% | -24%
Cc1cccc(Nc2nc(NCc3ccco3)c3ccccc3n2)c1 | 25.1% | 33.9%
Cc1ccc(CN2C(=O)/C(=C\c3ccc(C(=O)NCc4cccnc4)cc3)Oc3ccccc32)cc1 | -0.83% | 50.2% (active)
Cc1ccc(C2=[N+]([O-])C3(CCCCC3=O)N(O)C2(C)C)cc1 (stereo unspecified) | -5.08% | -2.69%
Cc1ccc(Nc2nc(-c3c(C)nc4ccccn34)cs2)cc1 | -16.9% | 20.1%
COc1cc(CNc2ccc3[nH]c(=O)[nH]c3c2)cc(Br)c1OCc1ccc(F)cc1 | 1.78% | 29.9%
COc1cc(OC)c(CN2CCc3c([nH]c4ccccc34)C2)cc1Br | -7.11% | -4.79%
COC(=O)C1=C(C)N(Cc2ccccc2C(F)(F)F)C(=NCc2ccccc2)NC1c1ccc(Cl)cc1 (stereo unspecified) | 2.66% | 1.39%
CCc1cccc(C)c1NC(=O)CSc1nnc(CCCOc2ccc(Cl)cc2Cl)n1C | -13.2% | -8.02%
CCN(CC)S(=O)(=O)c1cccc(-n2c(O)c(C=Nc3ccccc3C(=O)O)c3ccccc3c2=O)c1 | -0.6% | 21.9%
COc1ccc(C)cc1Nc1n[n+](-c2ccccc2)c(-c2c(Cl)cccc2Cl)s1 | 19.4% | 22.7%
COc1ccc(-n2c(-c3ccccc3)c[n+]3c2CCC3)cc1 | 6.63% | 36%
C=CS(=O)(=O)N(Cc1ccc(C)cc1)[C@@H](CO)C(=O)OC | 17.1% | 63.8% (active)
CCN(CC)c1ccc(NC(=O)CCCCC(=O)Nc2ccc(N(CC)CC)cc2)cc1 | 16.2% | 48.3% (active)
COc1ccccc1-c1cn[nH]c1-c1ccc(O)cc1O | 1.82% | 11.9%
Cc1cccc(NC(=S)NNc2ncc(C(F)(F)F)cc2Cl)c1 | 24.3% | 11.6%
CCOc1ccc(-c2cc(CCCC(=O)Nc3cc(OC)ccc3OC)no2)cc1 | 47.9% (active) | 79.5% (active)
CC(C)=CCc1c(O)ccc2c1OC(c1ccc(O)c(O)c1)CC2=O (stereo unspecified) | 10.7% | 56.9% (active)
O=C(c1ccc(CS(=O)Cc2ccc(Cl)cc2)o1)N1CCN(c2ccccn2)CC1 (stereo unspecified) | -9.03% | -6.91%
Cc1cc(NC(=O)c2ccccc2)c(Cl)cc1N | 25.4% | 52.1% (active)
O=C(Nc1nnc(SCc2ccc(F)cc2)s1)c1cccnc1Cl | -9.69% | -19.9%
Clc1cccc(-c2nc(-c3ccccn3)no2)c1 | -11% | 7.62%

Compound | inhibition [1] | inhibition [2]
CCCCN1CC(COCc2ccccc2)Oc2cccc(NCc3cc(OC)c(OC)c(OC)c3)c2S1(=O)=O (stereo unspecified) | -12.2% | 13.4%
CC(=O)CCc1ccc(OCCCCN2CCC(Cc3ccccc3)CC2)cc1 | 13.2% | 0.94%
O=C(c1ccccc1Nc1ccc(SC(F)F)cc1)N1CCCCCC1 | 2.12% | 4.87%
CC(C)(C)c1ccccc1NC(=O)CN1C(=O)NC2(CCCC2)C1=O | -13.7% | -9.65%
COC(=O)c1ccc(NC(=O)c2nc(S(=O)(=O)Cc3cccc(C)c3)ncc2Cl)cc1 | 46% (active) | 53.4% (active)
CCN(CC)C(=O)C1CCCN(c2ncnc3c2cnn3-c2ccc(Cl)cc2)C1 (stereo unspecified) | -32.6% | 58.8% (active)
CC(=O)C1C(=O)c2c(cccc2[N+](=O)[O-])C1=Nc1cccc(Cl)c1 (stereo unspecified) | -60.3% | -35.9%
O=C(NC(c1ccc(F)cc1)c1ccc2ccccc2n1)C1CCN(CCOc2ccc(F)cc2)CC1 (stereo unspecified) | -1.57% | -16.5%
Cc1nc2cc(-c3ccccc3)nn2c(C)c1CCC(=O)NCc1ccco1 | -27.7% | 46.5% (active)
CCS(=O)(=O)c1ncc(Cl)c(C(=O)Nc2ccc(S(=O)(=O)N(C)c3ccccc3)cc2)n1 | 65.2% (active) | 98% (active)
Cc1ccc(S(=O)(=O)CCSC(=N)N)cc1 | 2.05% | 6.17%
O=C(NC(=S)Nc1cccc2cc(O)ccc12)c1ccccc1Br | 2.57% | -14.4%
Cc1ccc2cc(CN(Cc3ccco3)S(=O)(=O)c3c(C)ccc4nsnc34)c(=O)[nH]c2c1 | 26.5% | 14.2%
Nc1nc(CCl)nc(Nc2ccccc2)n1 | -25.1% | 8.83%
O=C(NC1=NCCS1)C1COc2ccccc2O1 (stereo unspecified) | 29.5% | 47.7% (active)
CC(C)CNC(=O)COC(=O)c1c2c(nc3ccccc13)CCC2 | 9.25% | 11.4%
CC(=O)c1c(C)[nH]c(C(=O)Nc2ccc(N3CCCCCC3)cc2)c1C | -41.5% | 19.9%
CN(Cc1ccc(OC(F)F)cc1)C(=O)c1ccc(S(=O)(=O)N(C)c2ccccc2)cc1 | -22.2% | -12.8%
COCCN=C1Sc2nc3c(C)cccc3cc2CN1Cc1ccco1 | -12% | 4.64%
Nc1n[nH]c2c1C1(CCCC1)Cc1ccccc1-2 | 1.41% | 10%
CC(C)c1ccc(/C=C2\CC/C(=C\C=N\N(C)C)C2=O)cc1 | -56.7% | -2.89%
COc1ccc(O)c(C(=O)c2cnn(S(=O)(=O)c3ccc(C)cc3)c2)c1 | -7.7% | 7.12%
COC(=O)c1ccc(CSc2nc3sc(C)c(C)c3c(=O)[nH]2)cc1 | -20.1% | -17.4%
COc1ccc(C(=O)c2ccc(CC(=O)O)s2)cc1 | 29.4% | 43.1%
